Assay outcomes: PubChem, several laboratories
In the library only some 3.3% were active in any assay of this set; here they are far more common.
KCC2 mod: KCC2 (human) Cl- transport modulation; B-score of Tl+ flux slope (higher = more flux/activation; lower = inhibition) at 10 µM; KCC2 cells, thallium flux FluoZin-2 fluorescence; Q9H2X9; 190,000 compounds, 2.2% hits;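 active = thallium flux slope and its plate-corrected score both differing from the plate sample mean at a set confidence after two filtering rounds, in either direction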;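 note: slope of fluorescence scaled to starting intensity during 10 to 20 s after thallium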
Efflux pump mplx: blocks antifungal efflux pumps in multiplex yeast assay. S. cerevisiae Candida pump triplex, Nile Red efflux. inhibition, % at 10 µM. 330,000 compounds, 0.44% hits;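 active = plate passing quality check with inhibition over a set limit, or well fluorescence over plate mean plus 4 SD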;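 note: Nile Red retained in pooled yeast measured as flow cytometry median fluorescence; 0% = buffer negative control and 100% = Enniatin B positive control; higher means more Nile Red kept so more efflux inhibition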
PHOSPHO1 block: blocks human PHOSPHO1 phosphatase activity. 290,000 compounds, 1.1% hits. recombinant PHOSPHO1, absorbance phosphatase assay. inhibition, % at 13.3 µM. Q8TCT1. AID 1565; in the data active = inhibition above about 60%
Cardio protect: myocardial damage modulation in H9c2 cells; H9c2 cardiomyocytes, H2O2 injury protection, ATPLite, 2 h; protection from H2O2 cell death, % at 20 µM; 360,000 compounds, 0.63% hits; AID 588492;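 active = compounds giving at least 50% protection of heart cells from peroxide-induced death in the single-dose screen, raw or plate-pattern-corrected value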;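 note: 0% = DMSO wells with peroxide and 100% = DMSO wells without peroxide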
Calb FLC: C. albicans growth modulation with fluconazole. 300,000 compounds, 0.57% hits. growth inhibition, % (test concentration not listed). C. albicans CaCi-2 (fluconazole-resistant clinical isolate) + fluconazole, Alamar Blue growth, 48 h;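 active = growth inhibition above about 58% in most replicates, limit read from the data, passing the limit was not always enough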;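 note: all wells also contain fluconazole at 8 µg/ml as a sub-toxic cotreatment; 0% = median of DMSO wells and 100% = median of geldanamycin control wells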
* marks the source's active call; other numbers are inactive results; i = inactive; / = not tested or not shown.

SMILES	KCC2 mod	Efflux pump mplx	PHOSPHO1 block	Cardio protect	Calb FLC
O=C(CSCc1ccc(Br)cc1)N=Nc1c(O)[nH]c2ccccc12	9.99*	0.1	0.0	11.7	20.4
O=C(COC(=O)Cc1n[nH]c(=O)c2ccccc12)Nc1cccc(C(F)(F)F)c1	-0.0131	-0.1	-30.0	37.0	-17.2
CC(=O)c1c(-c2ccccc2)[nH]c2ccccc12	/	0.2	-28.7	-7.3	6.9
Cc1ccc(-n2ncc3c(=O)n(CC(=O)N4CCN(C(=O)c5ccco5)CC4)cnc32)cc1	/	0.1	/	0.8	/
COc1ccccc1OCCNC(=O)c1ccc(C)c(S(=O)(=O)N2CCOCC2)c1	/	-0.1	/	14.3	-9.2
NC(=O)c1nsc(C(=O)N(c2ccccc2)C(C(=O)NCc2ccc(F)cc2)c2ccc(O)cc2)c1N (configuration not stated)	/	0.1	35.1	50.1*	15.1
C=CC(C)(C)c1c(O)c(CC=C(C)C)c(O)c2c(=O)c3ccc(O)c(O)c3oc12	/	0.3	/	-11.7	83.6*
CC(=O)N(C)C[C@@H]1Oc2ncc(C#Cc3ccc(F)cc3)cc2C(=O)N([C@@H](C)CO)C[C@H]1C	/	/	/	-7.3	/
CCOc1ccc2oc(C(=O)OCC(=O)N3CC(C)OC(C)C3)c(C)c2c1 (configuration not stated)	/	0.0	/	-10.7	/
Cc1cc(C(=O)N2CCC2(C)C(=O)Nc2ccc3[nH]ncc3c2)nn1C (configuration not stated)	/	/	/	-0.6	/
C[C@@H](C(=O)N1CCN(Cc2ccc3c(c2)OCO3)CC1)n1nnc2ccccc2c1=O	/	0.1	7.0	2.0	-21.1
CC1(C)CC(=O)/C(=C(\O)CCCN2C(=O)c3ccccc3C2=O)C(=NCC(=O)O)C1	0.113	0.1	-24.1	10.2	-20.7
COc1ccc(OC)c(NC(=O)CSc2nc(=O)n(CCN3CCOCC3)c3c2CCCC3)c1	/	0.1	/	-3.2	-0.7
CNc1nc(=S)[nH]c2ccccc12	0.901	-0.1	-69.3	-1.3	1.3
O=C(NCc1cccnc1)C(=O)Nc1nc(C23CC4CC(CC(C4)C2)C3)cs1	1.62	0.1	12.3	1.0	-3.8
CCc1cc[n+](-c2nc([O-])sc2C=O)cc1	-0.273	0.1	79.2*	13.8	-6.3
O=C1C2C3C=CC(CC3)C2C(=O)N1c1cccc(Br)c1 (configuration not stated)	/	0.2	-5.5	75.5*	-9.8
O=C(NC(=S)N1CCc2ccccc21)c1ccccc1Br	60.3*	-0.3	3.4	-2.8	-13.3
O=C(Cc1cccs1)Nc1nc(-c2ccccc2)cs1	-0.511	0.0	-2.0	-0.7	-42.1
Cc1cc(NC(=O)c2cccs2)cc(-c2nc3ncccc3o2)c1O	/	-0.2	-0.6	58.5*	4.7
COc1ccccc1C(=O)Nc1ccncc1	/	-0.1	-2.4	-2.4	-2.9
C#Cc1ccc(CN2CCC(N3CCC(C(=O)NCc4ccccn4)CC3)CC2)cc1	/	0.1	49.6	3.9	26.1
COc1ccc(CCN2CC(C(=O)OCC(=O)Nc3c(C)nn(-c4ccccc4)c3C)CC2=O)cc1OC (configuration not stated)	/	0.0	/	5.4	1.8
O=C(CCCN1C(=O)/C(=C/c2cccs2)SC1=S)NNC(=O)c1ccccc1O	1.23	-0.2	-4.0	59.5*	-4.0
CSc1nc(C=Nc2ccccc2Cl)c(O)n1Cc1cccc(Cl)c1	-0.0274	0.0	88.2*	7.4	2.2
SMILES	KCC2 mod	Efflux pump mplx	PHOSPHO1 block	Cardio protect	Calb FLC
COc1ccc(NC2CCCN(C(=O)Cn3ccc(C)n3)C2)cc1OC (configuration not stated)	/	0.1	42.6	-6.8	15.8
COc1ccccc1NC(=S)NNC(=O)c1ccc(O)cc1	-0.412	-0.1	70.9*	-12.4	-3.1
COCc1ccc(C(=O)NC2CC(C)(C)Cc3c2cnn3-c2ccc(OC)cc2)o1 (configuration not stated)	/	0.0	16.9	2.0	-4.0
CCN(CC)c1ccc(/C=C/C(=O)C2C(=O)C=C(C)OC2=O)cc1 (configuration not stated)	i	7.6*	-0.6	-10.3	-12.2
COCCNC(=S)Nc1ccccc1[N+](=O)[O-]	-0.0622	0.0	32.2	11.2	-3.2
Cc1cccc(C(=O)N2CCC(Cc3ccccc3)CC2)c1[N+](=O)[O-]	-4.21*	3.2	-9.3	-2.8	17.2
CS(=O)(=O)N1CCN(c2ccc(NC(=O)CSc3ccc(Cl)cc3)cc2)CC1	0.526	0.0	21.0	-3.5	-3.2
S=c1[nH]cnc2scc(-c3ccccc3)c12	61.7*	-0.3	-9.7	21.4	-20.5
Nc1c(C(=O)NCC2CCCO2)c2nc3ccccc3nc2n1-c1ccccc1 (configuration not stated)	/	0.1	13.5	55.0*	4.1
Cc1ccc(C2Nc3ccc4ccccc4c3C3=C2C(=O)CC(C)(C)C3)o1 (configuration not stated)	-0.158	-0.5	-12.7	8.6	-0.1
CCN1CCN(C(=O)c2cccc(OC3CCN(S(C)(=O)=O)CC3)c2)[C@@H](C)C1=O	/	0.2	32.2	4.4	7.8
CC(=O)N1CCN(c2ccc(NC(=O)c3ccc(C(C)(C)C)cc3)cc2)CC1	-0.468	0.0	9.7	9.8	109.5*
CCc1ccc(C(=O)N/N=C/c2ccncc2)s1	/	0.0	37.7	-1.4	-12.7
CCN(CC)C(=S)SSC(=S)N(CC)CC	1.67	0.1	89.2*	10.3	100.3*
Cc1cc(Nc2ccccc2)nc2cc(O)ccc12	-1.61	0.1	-3.7	-5.9	-4.9
CCCc1ccc(OCC(=O)Nc2cc(S(=O)(=O)CC)ccc2O)cc1	-0.909	0.2	19.9	-6.1	90.1*
O=C(Nc1nc2ccccc2s1)c1cccc(S(=O)(=O)N2CCc3ccccc32)c1	-0.981	0.3	29.7	-12.4	-5.6
Cc1[nH]n(-c2ccccc2)c(=O)c1C=Nc1ccc2[nH]c(=O)[nH]c2c1	-0.579	0.2	-12.5	55.0*	-8.9
COc1ccccc1C(=O)COC(=O)Cn1[nH]c(=O)c2ccccc2c1=O	/	-0.1	/	52.6*	1.7
COc1ccc(-n2c(-c3ccco3)n[nH]c2=S)cc1	0.0425	0.0	99.0*	1.1	1.1
CCOC(=O)c1ccc(NC(=O)CCS(=O)(=O)Cc2ccccc2)cc1	/	-0.1	62.8*	-6.0	-2.1
O=C(CN1CCOCC1)Nc1ccc(Br)cc1	/	-0.2	35.6	0.6	-2.3
Cc1ccc(NC(=O)c2cc(=O)c3ccccc3o2)cc1S(=O)(=O)N1CCOCC1	-0.0544	0.1	-19.0	60.5*	18.2
O=C(NNc1nc2ccc(Cl)cc2s1)c1cc(-c2cccs2)nc2ccccc12	0.447	-0.5	-11.1	20.2	86.1*
O=c1c2ccc(Cl)cc2nc(-c2cccc(C(F)(F)F)c2)n1O	/	-0.2	16.9	24.2	78.9*
Cc1cc(NC(=O)COC(=O)COc2ccc3c4c(c(=O)oc3c2)CCC4)no1	-0.684	0.0	20.3	52.7*	-12.0
CCOC(=O)c1sc2nc3n(c(=O)c2c1C)CCC(C)CC3 (configuration not stated)	-0.183	0.0	78.3*	-24.5	-6.2
CC(C)Oc1ccc(C2CC(=O)N(c3cccc(Br)c3)C2=O)cc1 (configuration not stated)	0.875	0.0	31.6	-7.0	2.9
Cc1ccccc1OCC(=O)Nc1ccc([N+](=O)[O-])cc1	/	0.0	44.4	-7.4	-6.4
COc1ccc(OC2C(=O)N(Cc3ccc(F)cc3)C2c2ccc(OC)c(OC)c2)cc1 (configuration not stated)	-0.398	-0.1	31.4	-3.5	1.7
